Most compounds without a hit are left out; they make up all but 6.3% or so of the library.
tim10-1 inh – growth inhibitors of tim10-1 mutant yeast, primary screen, luminescence, uHTS; S. cerevisiae tim10-1 ts strain growth, BacTiter-Glo, 24 h; inhibition, % at 20 µM; 2.2% of 330,000 active;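 active = inhibition of at least 40%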;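 also: mutant grown at 25 °C; 0% = DMSO wells with yeast and 100% = wells holding no yeast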
MPTP inh – mitochondrial permeability transition pore inhibitors, primary screen, biochemical, isolated mouse mitochondria, absorbance; inhibition, % at 10 µM; Ca2+ swelling absorbance, 30 min; AID 602449, 2012; 1.4% of 360,000 active;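 active = inhibition of 50% or more, scaled per plate between neutral and stimulator controls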;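 also: 0% = DMSO wells given calcium and 100% = 1 mM EGTA wells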
Mdm2-MdmX inh – inhibitors of human Mdm2-MdmX association, primary screen, cell-based, luminescence, split luciferase, SaOS-2, uHTS; SaOS-2 split-luciferase Mdm2/MdmX complementation; inhibition, % at 8 µM; 3% of 330,000 active; AID 485346, 2010;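 active = inhibition of at least 50% at 8 µM in the primary screen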
Target sequence (O15151 whole entry, looked up): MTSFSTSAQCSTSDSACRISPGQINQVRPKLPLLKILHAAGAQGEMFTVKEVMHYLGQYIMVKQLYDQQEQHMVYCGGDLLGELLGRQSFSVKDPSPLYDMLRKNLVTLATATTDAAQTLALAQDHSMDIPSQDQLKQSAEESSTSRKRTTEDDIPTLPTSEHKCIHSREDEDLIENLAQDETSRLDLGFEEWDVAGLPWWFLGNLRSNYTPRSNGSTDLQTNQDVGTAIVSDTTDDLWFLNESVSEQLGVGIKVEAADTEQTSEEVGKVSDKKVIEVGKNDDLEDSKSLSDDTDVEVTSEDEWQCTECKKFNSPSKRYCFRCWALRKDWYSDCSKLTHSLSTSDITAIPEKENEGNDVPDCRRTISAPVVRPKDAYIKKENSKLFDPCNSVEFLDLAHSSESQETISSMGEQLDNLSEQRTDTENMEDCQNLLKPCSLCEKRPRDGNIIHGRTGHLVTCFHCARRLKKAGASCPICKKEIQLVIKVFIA
Target sequence (Q00987 whole entry, looked up): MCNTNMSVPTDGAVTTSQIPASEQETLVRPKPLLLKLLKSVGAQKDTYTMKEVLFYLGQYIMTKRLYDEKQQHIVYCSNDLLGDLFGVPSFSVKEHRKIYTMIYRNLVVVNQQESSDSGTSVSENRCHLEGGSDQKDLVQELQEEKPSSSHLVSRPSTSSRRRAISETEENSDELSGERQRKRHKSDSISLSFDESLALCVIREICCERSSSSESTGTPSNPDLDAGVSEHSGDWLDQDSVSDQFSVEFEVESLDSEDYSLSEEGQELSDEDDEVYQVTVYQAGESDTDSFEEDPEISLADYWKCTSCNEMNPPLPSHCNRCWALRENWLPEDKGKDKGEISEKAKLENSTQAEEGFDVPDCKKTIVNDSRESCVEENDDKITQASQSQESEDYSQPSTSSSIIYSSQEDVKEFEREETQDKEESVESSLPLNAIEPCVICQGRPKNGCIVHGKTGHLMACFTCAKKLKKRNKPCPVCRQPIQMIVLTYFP
tim23-1 inh – growth inhibitors of tim23-1 mutant yeast, primary screen, luminescence, uHTS | inhibition, % at 20 µM | S. cerevisiae tim23-1 growth, BacTiter-Glo luminescence, 24 h | 1.3% of 330,000 active;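 active = growth inhibition of the mutant yeast at or above 50%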;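 also: temperature-sensitive mutant grown at 25 °C; plate controls were DMSO-treated mutant yeast for no effect and medium wells lacking yeast for full effect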
TIM10 inh – growth inhibitors of isogenic TIM10 control yeast, primary screen, counter-screen for tim10-1 yeast inhibitor project, luminescence, uHTS. S. cerevisiae TIM10 strain growth, BacTiter-Glo luminescence, 24 h. AID 463195, 2010. 1.4% of 330,000 active. inhibition, % at 10 µM;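 active = inhibition of 40% or more at the single tested concentration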;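 also: wild-type TIM10 isogenic control strain grown at permissive 25 °C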
tim10 confirm – growth inhibitors of wild-type TIM10 yeast, confirmation, counter-screen for tim10-1 synthetic lethality project, single concentration, luminescence, S. cerevisiae; shares compounds with TIM10 inh; S. cerevisiae tim10 strain growth, BacTiter-Glo luminescence, 24 h; inhibition, % at 10 µM; 63% of 4,600 active; AID 463215, 2010;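 active = inhibition of yeast growth at or above a set limit in either of two replicates at 10 µM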;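 also: this counterscreen used the strain with wild-type TIM10; 0% = yeast with DMSO and 100% = medium wells lacking yeast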
* hit, by the source's call; . = no result given.

SMILES | tim10-1 inh | MPTP inh | Mdm2-MdmX inh | tim23-1 inh | TIM10 inh | tim10 confirm
Oc1ccc(/C=N/n2c3ccccc3c3ccccc32)cc1 | -3.7 | -5.7 | 21.2 | 37.2 | 44.3* | 74.8*
O=C1NC(=O)C2(CCCCCCC2)N1 | . | -0.7 | . | . | . | .
COc1ccccc1N1CCN(C(=O)c2cccc(S(=O)(=O)N3c4ccccc4CC3C)c2)CC1 (stereo unspecified) | . | 1.4 | . | . | . | .
O=C(N=Nc1c(O)[nH]c2ccc(Br)cc12)c1ccccc1-n1cccc1 | 32.5 | -1.0 | 44.2 | 29.5 | 48.2* | 35.5*
Cn1c(=O)n(C)c2cc(CNC(=O)[C@H]3O[C@@H](n4ccc(=O)[nH]c4=O)[C@H](O)[C@@H]3O)ccc21 | . | -0.8 | . | . | . | .
CC(OC(=O)c1ccc([N+](=O)[O-])s1)C(=O)Nc1ncc(Cl)cc1Cl (stereo unspecified) | 24.4 | 2.8 | 9.9 | 23.3 | 43.8* | 1.5
CCn1cc(Br)c(C(=O)Nc2ccc(Cl)c(Cl)c2)n1 | 38.0 | 2.0 | -25.8 | 24.3 | 61.8* | 45.2*
CC1CN(CC(O)COC(c2ccc(Cl)cc2)c2ccc(Cl)cc2)CC(C)O1 (stereo unspecified) | 32.1 | 1.0 | -0.1 | 35.5 | 45.5* | 39.6*
c1ccc2c(c1)nc(NCc1ccc3c(c1)OCO3)n2CCN1CCOCC1 | 13.3 | 1.4 | 17.1 | 0.9 | -2.1 | .
COc1c2c(nc3occc13)C(CC=C(C)C)(OC)C(OC(C)=O)CC2 (stereo unspecified) | 35.5 | -1.2 | 17.6 | 36.3 | 45.6* | -16.8
O=C1c2ccccc2CCC12OC2c1ccncc1 (stereo unspecified) | . | 0.1 | . | . | . | .
CCC(C)(C)C1CCc2[nH]nc(C(=O)N/N=C(\C)c3ccco3)c2C1 (stereo unspecified) | 30.8 | 8.0 | -52.1 | 47.2 | 44.6* | 24.9
CCOC(=O)N1CCN(C(=O)CN(C2CCCCC2)S(=O)(=O)c2c(C)cc(C)cc2C)CC1 | 23.7 | 1.8 | -34.3 | 41.7 | 40.8* | 27.7
CCc1cc(-c2cnnn2Cc2ccccc2)ccc1-c1cn(CC(C)C)nn1 | . | 1.3 | . | . | . | .
CCOC(=O)c1ccc(NC(=O)CCS(=O)(=O)c2ccc(Br)s2)cc1 | 38.9 | 8.4 | 16.8 | 26.3 | 43.6* | 18.2
CN1/C(=C\C(=S)NC(=O)c2ccccc2Cl)C(C)(C)c2ccccc21 | 36.1 | 6.7 | -5.3 | 49.7 | 40.3* | 14.9
CCOC(=O)C(=O)Nc1ccc(F)cc1 | 12.7 | 0.4 | -4.1 | 5.5 | -0.3 | .
COc1ccc(S(=O)(=O)N2CCC3(CC2)OCCN3S(=O)(=O)c2cccs2)cc1 | 20.5 | 0.4 | 15.6 | 30.7 | -13.1 | .
COc1ccc(C/C(C)=N/NC(=S)Nc2ccccc2F)cc1 | 30.2 | 1.0 | 2.5 | 12.9 | 21.6 | .
COc1ccc(CCC(=O)O)c(C(CC(=O)O)C(=O)O)c1OS(=O)(=O)c1ccc(C)cc1 (stereo unspecified) | . | -0.2 | . | . | . | .
Cc1cc(/C=C2\NC(=S)N(C)C2=O)ccc1N1CCCC1 | 30.2 | 9.0 | -151.9 | -14.9 | 41.9* | 40.1*
Cc1cc(Nc2cccc(Cl)c2)nc(-c2ccccc2O)n1 | 18.0 | 2.1 | -4.6 | 18.5 | 42.0* | 40.8*
COc1ccc(N=C2C(=O)Nc3ccc(C)c(Br)c32)cc1 | 18.0 | 1.8 | 4.9 | 21.2 | 21.0 | .
Cc1sc2ncnc(SCC(=O)NC(=O)NCc3ccco3)c2c1C | -8.2 | 1.1 | 20.2 | -24.3 | 50.4* | -0.2
Oc1c(Cl)cc(Cl)c(Cl)c1CN1CCOCC1 | . | 0.1 | . | . | . | .
SMILES | tim10-1 inh | MPTP inh | Mdm2-MdmX inh | tim23-1 inh | TIM10 inh | tim10 confirm
Cc1cc(C)nc(OC(C(=O)O)C(OCc2ccccc2)(c2ccccc2)c2ccccc2)n1 (stereo unspecified) | -1.4 | 0.4 | 9.5 | -0.6 | 97.4* | 5.7
O=C(Nc1nc2ccccc2s1)C1CC(=O)N(c2ccc(Cl)cc2)C1 (stereo unspecified) | 26.7 | -1.4 | 7.9 | 42.7 | 47.8* | -22.0
Cc1noc(C)c1COc1ccc(C(=O)OCc2nnc(-c3ccc(Cl)cc3)o2)cc1 | 32.4 | 0.0 | 28.0 | 10.0 | 42.7* | 37.2*
Cc1ccc(S(=O)(=O)N2CCC(C(=O)OCC(=O)N(Cc3ccccc3)C(C)C)CC2)cc1C | . | 1.4 | . | . | . | .
O=C(Nc1cnn(Cc2ccc(Cl)cc2)c1)c1ccc([N+](=O)[O-])cc1 | 30.8 | 1.5 | 12.6 | 7.4 | 26.7 | .
CCc1c(-c2ccc(OC)cc2)ncn1Cc1cccc(-c2ccccc2)c1 | . | -1.2 | . | . | . | .
C/C=C(\C)C(=O)OC1c2c(ccc3ccc(=O)oc23)OC(C)(C)C1OC(C)=O (stereo unspecified) | 28.6 | 1.6 | 13.1 | 43.1 | 48.5* | 29.1*
COc1cc(/C=C(/C(=O)c2cccs2)c2nc3ccccc3[nH]2)ccc1O | 38.1 | 0.5 | 48.8 | 24.6 | 43.2* | 33.6*
CC(c1ccc(F)cc1)n1c(-c2ccc3ccccc3n2)n[nH]c1=S (stereo unspecified) | 5.7 | 0.3 | 6.7 | 48.8 | 45.6* | 23.1
CCc1ccc(N=CC23c4ccccc4C(c4ccccc42)C2C(=O)N(c4ccc(OC)cc4)C(=O)C23)cc1 (stereo unspecified) | 39.4 | 1.2 | 29.6 | 48.7 | 64.4* | 47.5*
O=C(NC1=NCCS1)c1csc2ccccc12 | 33.6 | -1.0 | -162.2 | 28.2 | 44.2* | 28.4
CCC(C)n1c(-c2ccco2)nc2nc3ccccc3nc21 (stereo unspecified) | 28.3 | . | 28.5 | 35.8 | 46.4* | 12.1
Cc1cc(NC(=O)c2cccc(Oc3ccccc3)c2)n[nH]1 | 36.9 | -0.1 | -103.3 | 2.7 | 61.0* | 66.0*
Cc1n[nH]c(C)c1CCOc1ccc(C(C)C)cc1 | 36.1 | 39.8 | -33.0 | 43.1 | 48.5* | 29.5*
Cc1cc(OCC(=O)OCC(=O)N2CCCCC2)ccc1Cl | . | 0.0 | . | . | . | .
O=C(CCS(=O)(=O)c1ccccc1)N(CCCN1CCOCC1)c1nc2ccc(F)cc2s1 | 29.7 | -0.5 | 44.7 | 34.6 | 56.1* | 64.7*
COc1ccc(NC(=O)CNCc2cccs2)c(OC)c1 | . | 1.0 | . | . | . | .
CCn1c(O)c(C=NCc2cccs2)c(=O)n(CC)c1=S | 38.8 | 4.9 | 49.6 | 43.2 | 41.7* | 6.8
CCCCc1cc(=O)oc2cc(OCC(=O)NCc3ccccn3)c(Cl)cc12 | 23.5 | 1.0 | -3.7 | -1.1 | -14.3 | .
CCc1cccc(NC(=S)Nc2cccc3ccccc23)c1 | 30.1 | 2.9 | 21.9 | 29.3 | 26.7 | .
CCCCNC(=O)C1C(c2ccc(OC)cc2)=Nc2ccccc2N1C(=O)c1ccncc1 (stereo unspecified) | . | -2.3 | . | . | . | .
